Reference: PubChem BioAssay AID2284138 (EPA ToxCast)
Results filed as inconclusive are left out. Calls of active or inactive are those of the source. The calls were made as follows: active = hit-call score of the fitted dose curve at least 0.9, where 1 is the maximum; inactive = score below 0.9.

The molecules below were run against human ROCK1 AGC Kinase, ROCK1 (gene 6093) (UniProt Q13464) (assay: ERF_FR_ENZ_hROCK1: Eurofins (ERF) Enzymatic Radiometric [Km ATP] KinaseProfiler LeadHunter Assay for human ROCK1 AGC Kinase).
Procedure: ERF_FR_ENZ_hROCK1 is a biochemical, single-readout assay that uses extracted gene-proteins in a cell-free assay. Measurements were taken 0.33 hour after chemical dosing in a 96-well plate. See ROCK1 Human AGC Kinase Enzymatic LANCE Assay [Km ATP], Cerep.ERF_FR_ENZ_hROCK1 is an assay component calculated from the ERF_FR_ENZ_hROCK1 assay. It is designed to measure enzyme activity using a type of enzyme reporter as detected by fluorescence intensity with LANCE technology.Data from the assay component ERF_FR_ENZ_hROCK1 was analyzed at the assay endpoint, ERF_FR_ENZ_hROCK1, in the positive analysis fitting direction relative to DMSO as the negative control and baseline of activity. Using a type of enzyme reporter, loss-of-signal activity can be used to understand changes in enzymatic activity as they relate to gene ROCK1. To generalize the intended target to other relatable targets, this assay endpoint is annotated to the kinase intended target family, where the subfamily is serine/threonine kinase.
ROCK-I (h) is incubated with 8 mM MOPS pH 7.0, 0.2 mM EDTA, 30 uM […], 10 mM MgAcetate and [gamma-33P]-ATP (specific activity and concentration as required). The reaction is initiated by the addition of the Mg/ATP mix. After incubation for 40 minutes at room temperature, the reaction is stopped by the addition of phosphoric acid to a concentration of 0.5%. […]

Sequence of human ROCK1 AGC Kinase, ROCK1 (gene 6093) (Q13464 whole entry, looked up): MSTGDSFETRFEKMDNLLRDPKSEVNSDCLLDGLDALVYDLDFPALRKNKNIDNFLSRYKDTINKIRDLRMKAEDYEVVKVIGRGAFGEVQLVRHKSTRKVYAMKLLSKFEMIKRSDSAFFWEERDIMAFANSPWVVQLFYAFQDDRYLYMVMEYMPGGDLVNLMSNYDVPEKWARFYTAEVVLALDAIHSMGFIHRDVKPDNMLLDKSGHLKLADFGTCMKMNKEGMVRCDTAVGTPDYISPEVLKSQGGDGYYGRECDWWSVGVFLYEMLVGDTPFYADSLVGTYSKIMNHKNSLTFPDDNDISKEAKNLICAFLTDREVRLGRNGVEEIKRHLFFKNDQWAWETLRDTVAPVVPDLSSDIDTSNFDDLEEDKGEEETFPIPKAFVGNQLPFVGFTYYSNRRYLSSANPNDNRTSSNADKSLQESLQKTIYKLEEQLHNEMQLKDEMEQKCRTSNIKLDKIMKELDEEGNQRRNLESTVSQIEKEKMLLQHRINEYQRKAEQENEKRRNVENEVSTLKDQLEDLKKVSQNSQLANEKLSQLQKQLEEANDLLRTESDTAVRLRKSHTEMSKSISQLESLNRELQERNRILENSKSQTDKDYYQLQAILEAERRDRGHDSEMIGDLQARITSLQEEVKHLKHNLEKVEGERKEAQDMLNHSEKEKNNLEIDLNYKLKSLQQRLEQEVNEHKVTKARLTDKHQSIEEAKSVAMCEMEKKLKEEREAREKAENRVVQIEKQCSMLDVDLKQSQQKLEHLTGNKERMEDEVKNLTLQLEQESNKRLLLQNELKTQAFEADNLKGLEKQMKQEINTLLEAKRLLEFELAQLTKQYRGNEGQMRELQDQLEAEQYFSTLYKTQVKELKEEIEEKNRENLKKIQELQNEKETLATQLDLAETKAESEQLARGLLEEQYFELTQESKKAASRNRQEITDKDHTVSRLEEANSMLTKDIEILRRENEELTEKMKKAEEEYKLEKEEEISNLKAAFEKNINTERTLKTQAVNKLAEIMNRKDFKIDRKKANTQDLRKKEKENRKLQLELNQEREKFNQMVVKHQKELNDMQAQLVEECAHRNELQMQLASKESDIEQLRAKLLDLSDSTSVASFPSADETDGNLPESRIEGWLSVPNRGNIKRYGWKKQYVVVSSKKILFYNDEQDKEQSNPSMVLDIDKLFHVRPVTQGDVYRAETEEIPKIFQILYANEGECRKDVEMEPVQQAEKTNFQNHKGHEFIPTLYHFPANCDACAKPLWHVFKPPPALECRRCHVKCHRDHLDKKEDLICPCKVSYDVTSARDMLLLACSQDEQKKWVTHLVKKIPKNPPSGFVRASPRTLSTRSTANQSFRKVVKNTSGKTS

Structure (SMILES) | outcome
O=C(/C=C/c1ccc(O)cc1)CC(=O)/C=C/c1ccc(O)cc1 | inactive
COc1cc(CCC(=O)CC(=O)CCc2ccc(O)c(OC)c2)ccc1O | inactive
